The results in this text go back to PubChem BioAssay AID1835 (Johns Hopkins Ion Channel Center, 2009).

SMILES strings stand for the structures. The whole screen tested about 2,400 compounds, of which about 750 (31%) were called active. The list shows a part of the results. A number with no mark means an inactive call.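 How the source made its calls: active means median signal gain over dofetilide-blocked control wells reaching their mean plus 3 SD, so readout 1 at least 0; inactive means the rest.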

For the test, the target named is Voltage-gated inwardly rectifying potassium channel KCNH2 (Homo sapiens) (UniProt Q12809). The test is described as follows: hERG protection against dofetilide inhibition, confirmation, cell-based, thallium flux, duplicate retest, dofetilide IC70 (AID 1835). The note with it: hERG cell line, FluxOR thallium flux, dofetilide-blocked; at 10 µM; active compounds read high. For orientation: Block of hERG is tested as a sign of cardiac risk.
Chain of Voltage-gated inwardly rectifying potassium channel KCNH2 (Homo sapiens) (Q12809 whole entry, looked up): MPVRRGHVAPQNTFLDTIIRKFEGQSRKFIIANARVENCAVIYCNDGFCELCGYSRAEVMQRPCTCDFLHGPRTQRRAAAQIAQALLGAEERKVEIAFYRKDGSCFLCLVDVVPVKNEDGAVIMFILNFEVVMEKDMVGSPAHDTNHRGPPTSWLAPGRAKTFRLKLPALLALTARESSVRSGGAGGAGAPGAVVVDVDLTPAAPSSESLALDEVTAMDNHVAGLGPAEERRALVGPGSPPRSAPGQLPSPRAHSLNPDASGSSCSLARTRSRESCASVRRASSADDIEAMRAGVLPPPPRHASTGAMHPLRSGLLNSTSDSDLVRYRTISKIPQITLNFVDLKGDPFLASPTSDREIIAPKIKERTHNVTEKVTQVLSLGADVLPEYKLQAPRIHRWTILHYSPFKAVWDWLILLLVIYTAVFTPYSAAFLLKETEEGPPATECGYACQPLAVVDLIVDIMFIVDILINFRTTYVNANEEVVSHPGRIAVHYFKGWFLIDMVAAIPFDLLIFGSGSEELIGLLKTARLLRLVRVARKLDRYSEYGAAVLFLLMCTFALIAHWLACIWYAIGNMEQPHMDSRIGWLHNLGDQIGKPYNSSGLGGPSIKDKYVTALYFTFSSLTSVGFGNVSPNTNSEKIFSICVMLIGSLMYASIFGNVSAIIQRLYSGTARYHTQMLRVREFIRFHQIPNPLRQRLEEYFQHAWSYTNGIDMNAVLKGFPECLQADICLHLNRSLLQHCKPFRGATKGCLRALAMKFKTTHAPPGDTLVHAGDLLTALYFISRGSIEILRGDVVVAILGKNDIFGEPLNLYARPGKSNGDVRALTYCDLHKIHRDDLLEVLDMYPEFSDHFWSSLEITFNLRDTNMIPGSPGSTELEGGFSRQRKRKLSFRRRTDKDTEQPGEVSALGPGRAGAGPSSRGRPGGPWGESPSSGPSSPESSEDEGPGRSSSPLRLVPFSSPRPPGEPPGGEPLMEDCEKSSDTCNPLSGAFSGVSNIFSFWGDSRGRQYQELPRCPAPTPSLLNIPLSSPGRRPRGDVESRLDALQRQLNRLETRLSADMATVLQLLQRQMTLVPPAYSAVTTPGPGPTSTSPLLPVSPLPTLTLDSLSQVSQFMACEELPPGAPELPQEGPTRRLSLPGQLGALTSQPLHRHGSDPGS
For the compound `CCC(=O)N1c2ccc(C)cc2C2=NNC(=S)NC21O` (stereo unspecified), the activity increase over dofetilide control, less the hit threshold was -6%. As to `CC(C)(C)c1csc(NNC(=O)c2ccc(Cl)cc2)n1`, the activity increase over dofetilide control, less the hit threshold was -3%. As for `CCOc1ccc(NC(=O)CN(C)C(=O)c2c(-c3c(F)cccc3Cl)noc2C)cc1OCC`, the activity increase over dofetilide control, less the hit threshold was -7%. `Cc1ccc2cc(CCNC(=O)C(=O)c3c(C)[nH]c4ccccc34)c(=O)[nH]c2c1`: the activity increase over dofetilide control, less the hit threshold was -20%.

As for `Cn1c(NNC(=O)C(c2ccccc2)c2ccccc2)cc(=O)n(C)c1=O`, the activity increase over dofetilide control, less the hit threshold was 7% (active). The result for `O=C(COc1cccc(-n2cnnn2)c1)Nc1ccc([N+](=O)[O-])cc1` reads -1%. As for `Cc1nnc(SCC(=O)Nc2nccs2)n1N`, the figure is -22%; as for `CC(NC(=O)COC(=O)C1CCC1)c1ccccc1` (stereo unspecified), -6%; as for `Cc1cccc(NC(=S)NC(=O)c2ccco2)c1C`, 52% (active). Turning to `COc1cccc(-c2nnc(Nc3nc4c(F)cccc4s3)o2)c1`, the activity increase over dofetilide control, less the hit threshold is 9% (active). For `CC(=O)c1c(N2CCCC2)[nH]c(-c2ccccc2)nc1=S`, the activity increase over dofetilide control, less the hit threshold is -1%.

For the compound `Cc1ccc(Cl)cc1NC(=S)N/N=C/c1cccc2ccccc12`, the activity increase over dofetilide control, less the hit threshold was -11%. Take `CN1CCN(S(=O)(=O)c2cccc(S(=O)(=O)c3ccc(Cl)cc3)c2)CC1`: the activity increase over dofetilide control, less the hit threshold is -10%. As for `CCOc1cccc(Nc2cc3n(c(=O)n2)CCc2cc(OC)c(OC)cc2-3)c1`, the figure is -22%; as for `CCN(CC)c1ccc(NC(=S)NC(=O)c2cccs2)cc1`, 8% (active); as for `CC(C)OC(=O)c1c2nc3ccccc3nc2n2c1[nH]c(=O)c1ccccc12`, 85% (active).

For the compound `Cc1oc2ccc(OCc3ccc(Cl)cc3)cc2c1C(=O)O`, the activity increase over dofetilide control, less the hit threshold was -7%. In the case of `O=C(O)CNC(=O)c1ccc(NC(=O)/C(=C/c2ccccc2)NC(=O)c2ccco2)cc1`, the activity increase over dofetilide control, less the hit threshold was -13%.

As to `CCC(NS(=O)(=O)c1ccc(OC)cc1)C(=O)O` (stereo unspecified), the activity increase over dofetilide control, less the hit threshold is -13%. As for `CC(C)OC(=O)c1c(NC(=O)c2ccco2)sc2c1CCCCC2`, the figure is -12%; as for `O=C1c2ccccc2C(=O)N1Cc1cc(-c2ccccc2Cl)no1`, -7%; as for `O=C(CSc1nc(-c2ccccc2)nc2ccc(F)cc12)Nc1cccc(C(=O)O)c1`, -23%. As for `S=c1nc[nH]c2c1sc1nc(N3CCOCC3)c3c(c12)CCCC3`, the activity increase over dofetilide control, less the hit threshold is 58% (active). As for `COc1ccccc1C(=O)Nc1ccc(C(=O)N2CCCC2)cc1`, the figure is 0%; as for `O=C(CSc1nnc(SCc2ccccc2)s1)N/N=C/c1ccc(Cl)cc1Cl`, -6%; as for `Cc1ccc(S(=O)(=O)N2CCOCC2)cc1NC(=O)CSc1nc2ccccc2c(=O)n1Cc1ccccc1`, -5%. On to `O=C(Cn1nnc(-c2cccc(C(F)(F)F)c2)n1)N1CCCCCC1`, for which the activity increase over dofetilide control, less the hit threshold is -8%. As for `CCCCN1C(=O)/C(=C2/Sc3ccc(Cl)cc3N2CC)SC1=S`, the figure is 42% (active). For `O=C(NC(=S)Nc1cccc([N+](=O)[O-])c1)c1ccco1`, the activity increase over dofetilide control, less the hit threshold was -16%.

As for `O=C(N/C(=C/c1ccc2c(c1)OCO2)C(=O)N1CCOCC1)c1cccs1`, the activity increase over dofetilide control, less the hit threshold is -18%.

Turning to `Cc1ccc(-n2c(C)cc(C(=O)CN3CCOCC3)c2C)cc1`, the activity increase over dofetilide control, less the hit threshold was -6%. The result for `Nc1cccc(Oc2cnccn2)c1` reads -5%. Take `O=C(O)c1cc(-c2cccc([N+](=O)[O-])c2)n[nH]1`: the activity increase over dofetilide control, less the hit threshold is -14%. With `O=C1CCCN1C(=O)COc1ccccc1[N+](=O)[O-]`, the activity increase over dofetilide control, less the hit threshold was -13%.

In the case of `CCOc1ccc(-n2cnc3sc(C)c(C)c3c2=O)cc1`, the activity increase over dofetilide control, less the hit threshold was -13%.

With `O=c1[nH]c(=S)[nH]c2c1C(c1ccc(Br)cc1)c1c([nH]c(=S)[nH]c1=O)O2`, the activity increase over dofetilide control, less the hit threshold is -17%. As for `CCOC(=O)C1=C(N)Oc2cc(O)ccc2C1c1cccnc1` (stereo unspecified), the figure is -12%; as for `Cc1nn(-c2cccc(C(F)(F)F)c2)c(Cl)c1/C=N/Nc1cccc(C(=O)O)c1`, -28%. As for `CC(NC(=O)CCNC(=O)c1ccco1)c1ccc(F)cc1` (stereo unspecified), the activity increase over dofetilide control, less the hit threshold is -5%. As for `O=C(CCc1ccccc1)Nc1nnc(-c2ccccn2)o1`, the figure is -12%; as for `COc1ccc(-n2nc(C)cc2Nc2ccccc2C(=O)O)cc1`, 31% (active); as for `O=C(O)c1ccc(N=NNc2cccc([N+](=O)[O-])c2)cc1`, -2%. As for `COc1ccc(OC)c(NC(=S)NC(=O)c2ccc(Br)o2)c1`, the figure is 0% (active); as for `Cc1ccc2nc(NC(=S)NC(=O)c3cccs3)sc2c1`, 10% (active). Consider `CCCNC(=O)CN1C(=O)NC(Cc2c[nH]c3ccccc23)C1=O` (stereo unspecified), for which the activity increase over dofetilide control, less the hit threshold was -22%.

With `CCCOc1ccc(-c2c(C(=O)N/N=C/c3ccccc3OCC)nnn2-c2nonc2N)cc1`, the activity increase over dofetilide control, less the hit threshold is -7%. For the compound `COC(=O)C1=NN(C(=O)c2cccc(Br)c2)C(O)(c2ccc(Cl)cc2)C1` (stereo unspecified), the activity increase over dofetilide control, less the hit threshold is 86% (active). Regarding `CON/C=N/C(=S)Nc1ncc(C(F)(F)F)cc1Cl`, the activity increase over dofetilide control, less the hit threshold was 65% (active). The result for `Cc1ccc(C(=O)n2c(-c3ccccc3)cnc2SCC(=O)Nc2ccc(C)cc2C)cc1` reads -8%; that for `CCC(C)(C)C1CCc2c(sc(NC(=O)c3ccccc3C(=O)O)c2C#N)C1` (stereo unspecified), 18% (active); that for `NC(=O)Cn1c2[n+](c3ccccc31)CC(O)CS2` (stereo unspecified), -24%. As for `Cc1ccc(NC(=O)c2ccc(CNS(=O)(=O)c3cccc(C(F)(F)F)c3)cc2)cc1`, the figure is -1%; as for `Cc1csc2c(N3CCCCC3)ncnc12`, -8%; as for `O=C(COC(=O)c1cnccn1)c1ccc(Cl)cc1`, -9%.

With `O=C(NC(=S)NC1CCCc2ccccc21)c1ccco1` (stereo unspecified), the activity increase over dofetilide control, less the hit threshold was 13% (active). As for `C=CCn1c(-c2cc(-c3ccc(C)cc3)nc3ccccc23)n[nH]c1=S`, the figure is -16%.
